High-throughput results as filed in PubChem BioAssay.
FadD28 binding – blocks FadD28 binding to the bisubstrate probe. fluorescence polarization. inhibition, % at 12.5 µM. 360,000 tested, 0.22% active. AID 588549; in the data active = inhibition above about 8.5%, passing the limit was not always enough
GDH-TPI inh – inhibits GDH-TPI coupling enzymes, artifact for Mtb FBA screen; GDH-TPI coupled enzyme counterscreen, NADH absorbance; inhibition, % at 4.8 µM; 360,000 tested, 1.2% active; AID 588335; in the data active = inhibition above about 30%;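 note: 0% = DMSO wells and 100% = wells lacking the enzyme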
BioA inh – BioA (M. tuberculosis) enzyme inhibition | purified M. tuberculosis BioA enzyme, plate reader | inhibition, % at 9.99 µM | 360,000 tested, 0.096% active | AID 602481; in the data active = inhibition above about 40%
Mtb FBA inh – inhibits M. tuberculosis FBA enzyme; P9WQA3; purified M. tuberculosis FBA, fluorescence read-out; inhibition, % at 1 µM; 360,000 tested, 2.3% active; in the data active = inhibition above about 27%;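 note: 0% = vehicle and 100% = reference inhibitor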
Target sequence (P9WQA3 whole entry, looked up): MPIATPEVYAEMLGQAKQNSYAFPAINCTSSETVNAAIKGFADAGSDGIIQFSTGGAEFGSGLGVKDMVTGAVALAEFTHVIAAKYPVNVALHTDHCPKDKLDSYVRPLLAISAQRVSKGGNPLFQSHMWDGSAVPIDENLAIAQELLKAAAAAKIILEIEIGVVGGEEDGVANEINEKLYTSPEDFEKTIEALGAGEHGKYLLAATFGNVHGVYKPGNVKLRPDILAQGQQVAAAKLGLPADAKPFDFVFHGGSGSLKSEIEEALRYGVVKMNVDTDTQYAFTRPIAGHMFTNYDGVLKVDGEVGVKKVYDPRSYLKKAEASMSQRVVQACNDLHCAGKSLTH
Mtb hypoxia rep – inhibitors of hypoxia-regulated fluorescent reporter in Mycobacterium tuberculosis; M. tuberculosis hypoxia-regulated fluorescent reporter, fluorescence; 300,000 tested, 0.1% active; fluorescence inhibition, % (concentration not given with the values); in the data active = fluorescence inhibition mostly above about 23%, no sharp cut-off; inactive = mostly below about 17%
The depositor's hits bear a star; / = not tested or not shown; + = active, no number. Only some compounds are listed: those with a hit (about 2.9% of all), similar ones and a draw of the others.

SMILES | FadD28 binding | GDH-TPI inh | BioA inh | Mtb FBA inh | Mtb hypoxia rep
C[C@@H]1CN([C@H](C)CO)C(=O)c2cc(NC(=O)Cc3ccccc3)ccc2O[C@@H]1CN(C)S(=O)(=O)c1cccs1 | / | / | 1 | / | /
COc1ccc(C2NC(=O)NC(C)=C2[N+](=O)[O-])cc1OC (stereo not given) | 0 | 37* | / | 0 | 9
c1ccc(CCNc2cnccn2)cc1 | -1 | 13 | -2 | + | 0
O=C(CSc1c2c(nc3cc(Cl)ccc13)CCCC2)NCCN1CCOCC1 | -4 | 3 | / | 1 | 16
CCC1(CC)Nc2ccccc2C(=O)N1c1ccc(NC(C)=O)cc1 | -1 | 17 | 5 | 4 | 11
O=C(c1cccc2c1-c1ccccc1C2=NO)N1CCCCC1 | / | / | / | / | -6
O=C1NC(=O)N(c2ccc3c(c2)OCO3)C(=O)/C1=C/c1ccc(N2CCCCC2)o1 | -2 | -4 | -18 | -39 | 20
CSC[C@H](NC(=O)COc1cc2c(c3oc(=O)c(C)c(C)c13)CCC(C)(C)O2)C(=O)O | -3 | 15 | 1 | + | 3
CNC(=S)NN=C(C)c1ccc(OC)cc1O | 1 | 39* | / | 4 | /
Oc1ccccc1N=N/C(=N/Nc1ccccc1O)c1ccccc1 | 0 | 5 | -2 | 1 | /
COc1cc(/C=C/c2ccc3cccc([N+](=O)[O-])c3n2)ccc1OCC(=O)O | 2 | 45* | 4 | -3 | 6
CN(C)c1ccc(-c2nnc(-c3ccccc3F)o2)cc1 | -2 | 33* | -2 | 22 | 1
COc1cc(C2C(=O)c3ccccc3C2=O)ccc1O | -2 | 14 | 0 | -2 | -4
COc1cccc(C(=O)NN=C/C(Br)=C/c2ccccc2)c1 | / | / | / | / | 9
CCN(CC)Cc1c(O)ccc2c(=O)c(Oc3ccccc3OC)c(C)oc12 | 0 | 22 | -1 | + | 5
Cc1noc(C)c1NC(=O)NCC[C@H]1CC[C@H](NC(=O)c2ccc(F)cc2)[C@H](CO)O1 | / | / | -1 | / | /
CC(/C=N/n1c(-c2n[nH]c3c2CCC3)n[nH]c1=S)=C\c1ccco1 | -2 | 45* | 1 | 1 | /
Cc1ccc(Nc2ccc(N)cc2S(=O)(=O)O)cc1 | 85* | 3 | 4 | 18 | 3
O=C(c1ccco1)N1CCN(C(=O)c2cc(-c3ccncc3)nc3ccc(Br)cc23)CC1 | -4 | 3 | 0 | 5 | /
Cn1c(=O)c2c(ncn2Cc2ccc(Cl)cc2)n(C)c1=O | 16* | -1 | / | -1 | 1
COc1cccc(NC(=O)CN(C)C(=O)c2cc3c(s2)CCCCC3)c1 | 13* | -3 | 0 | -1 | 3
COc1ccc(/C=C2\SC(=O)N(CC(=O)Nc3cccc(C)c3)C2=O)cc1O | 26* | 47* | -1 | -2 | 1
CN(C)C=Nc1ncc2c3ccccc3n(CCN(C)C)c2c1C#N | -1 | 33* | -1 | 7 | 6
CC(Oc1ccc2c(-c3ccccc3)cc(=O)oc2c1)C(=O)N1CCOCC1 (stereo not given) | -2 | 20 | 11 | -2 | 5
CCN(CC)CCNC(=O)c1cc2c(-c3ccc(Cl)cc3)nn(C)c2s1 | -19 | 12 | 3 | 136* | /
SMILES | FadD28 binding | GDH-TPI inh | BioA inh | Mtb FBA inh | Mtb hypoxia rep
Cc1ccc(-c2ccc(/C=N/N=C3/NC(=O)C(CC(=O)O)S3)o2)c([N+](=O)[O-])c1 (stereo not given) | 1 | 36* | / | -4 | /
COc1cc(/C=N/N=C2/NC(=O)C(c3ccccc3)S2)ccc1O (stereo not given) | -1 | 54* | 0 | -4 | /
CCNc1oc(-c2cccc3ccccc23)nc1C#N | 1 | 30 | 1 | + | 2
CCn1c2ccccc2c2cc(/C=N/NC(=O)c3ccccc3C)ccc21 | -1 | 35* | -1 | 5 | /
CC1=CN2C(=NC(=O)CC2(C)C(=O)N(CC(=O)NC2CCCC2)c2cc(C)cc(C)c2)C=C1 (stereo not given) | -1 | 3 | / | 144* | 11
CO[C@H]1CC[C@@H]2CCN(C)C(=O)[C@@H](C)[C@@H](OC)CN(C)C(=O)c3cc(C#N)ccc3OC[C@@H]1O2 | / | / | 2 | / | /
CC(/C=C1\SC(=O)N(CC(=O)Nc2ccc(O)cc2)C1=O)=C\c1ccccc1 | -1 | 18 | 1 | -1 | /
C[C@H](CO)N1C[C@H](C)[C@@H](CN(C)Cc2ccc(F)cc2)Oc2cc(C#CC3CC3)ccc2S1(=O)=O | / | / | -1 | / | /
CO[C@@H]1CN(C)C(=O)c2ccc(NC(=O)C3CCC3)cc2OC[C@H](C)N(Cc2ccc(F)cc2)C[C@H]1C | / | / | 1 | / | /
COc1cccc(NC(=O)N[C@H]2C=C[C@@H](CC(=O)N3CCN(C)CC3)O[C@@H]2CO)c1 | / | / | -4 | / | /
CN(C)c1ccc(C(=O)N=c2sccn2C)cc1[N+](=O)[O-] | -5 | 38* | 0 | -4 | 13
C[C@@H]1CN([C@@H](C)CO)C(=O)c2cc(NS(=O)(=O)c3cn(C)cn3)ccc2O[C@@H](C)CCCCO[C@@H]1CN(C)C | / | / | 0 | / | /
CC(=O)NS(=O)(=O)c1ccc(Nc2ccc([N+](=O)[O-])c3nonc23)cc1 | 1 | 18 | / | -28 | 38*
CO[C@@H]1CN(C)C(=O)c2ccc(NC(=O)C3CC3)cc2OC[C@@H](C)N(C(=O)c2cccnc2)C[C@@H]1C | / | / | 0 | / | /
Cc1snc(SCC(=O)NN=C(N)COc2ccc(F)cc2)c1C#N | / | / | / | / | 4
Cc1ccc(C(=O)N/N=C\c2ccc(Br)o2)o1 | -1 | 58* | -1 | -3 | /
O=C(NCCN1C(=O)S/C(=C\c2ccc(OC(F)F)cc2)C1=O)C1=COCCO1 | 0 | 41* | / | 4 | 5
CCCCCC(=O)Nc1cccc(C2=NOC3(C2)CC(C(N)=O)N(C(=O)c2cc([N+](=O)[O-])cc([N+](=O)[O-])c2C)C3)c1 (stereo not given) | / | / | / | / | 3
CCn1c(C)nc2cc(C(=O)N/N=C/c3ccc(N4CCOCC4)cc3)ccc21 | -1 | 34* | / | 4 | /
FC(F)(F)c1cc(-c2ccc(Cl)cc2)nc2ncnn12 | -1 | 18 | 1 | 142* | /
C/C(=N\Nc1nc(C)cc(C)n1)c1ccc(C)o1 | -1 | 32* | -1 | 0 | /
Cc1ccsc1/C=N\NC(=O)c1ccc2c(c1)OCO2 | -1 | 40* | 0 | 0 | /
CCOc1cc(/C=N/NC(=O)c2cc3c(ccc4ccccc43)o2)ccc1O | -4 | 44* | -4 | 9 | /
Cc1ccc(C(=O)NN=Cc2ccc(Br)o2)o1 | / | / | / | / | 11
C[C@@H]1CCCCO[C@H](CN(C)C(=O)Nc2ccc3c(c2)OCO3)[C@H](C)CN([C@@H](C)CO)C(=O)c2cc(NS(=O)(=O)c3cn(C)cn3)ccc2O1 | / | / | -2 | / | /
SMILES | FadD28 binding | GDH-TPI inh | BioA inh | Mtb FBA inh | Mtb hypoxia rep
CCc1cc2c3c(c(=O)oc2cc1O)CCCC3 | -3 | 13 | 1 | + | /
C[C@H](O)C#Cc1cnc2c(c1)C(=O)N([C@@H](C)CO)C[C@H](C)[C@H](CN(C)CC1CCCCC1)O2 | / | / | 0 | / | /
COCCn1c(=N)c(C(=O)NCc2ccco2)cc2c(=O)n3ccccc3nc21 | 1 | 3 | 2 | 138* | 14
CCn1c(C)nc2cc(C(=O)NN=Cc3ccc(O)cc3)ccc21 | / | / | / | / | 5
CCc1ccccc1NC(=O)c1cccc(NC(=O)/C=C/c2ccco2)c1 | -12 | 44* | 2 | 0 | /
Cc1c(OCC(=O)C(C)(C)C)ccc2c3c(c(=O)oc12)CCCC3 | 1 | 9 | 1 | 22 | 6
COc1ccc(C(=O)N/N=C(\C)c2ccc3c(c2)C2C=CCC2C(c2ccccc2)N3)cc1 (stereo not given) | -3 | 26 | / | -2 | /
